Assay results published in the supplement of paper PMC7801607.

How the values were obtained:
[1] = system: CHO; assay: % viability of CHO cells (MTT); higher = less toxic; conditions: 48 h
Summary of the method: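 For 48 h, attached CHO cells (10^6 cells/well, 200 µL, seeded the night before) were kept in fresh medium carrying compound at 2 or 20 µM. A colorimetric tetrazolium (MTT) assay then gave survival as percent viability versus untreated cells.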

[2] = system: HepG2-A16-CD81; assay: % inhibition of HepG2 viability (CellTiter-Glo); higher = more toxic; conditions: 5 µM;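 further: HepG2-A16-CD81 hepatoma cells plated as in the liver-stage assay but without sporozoites, with DMSO wells as negative and 25 µM puromycin as positive control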
[3] = system: Plasmodium falciparum NF54 stage IV/V gametocytes; assay: % inhibition of gametocyte viability (PrestoBlue); higher = more inhibition; conditions: 48 h
Summary of the method: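 Stage IV/V NF54 gametocytes at 2% gametocytaemia and 5% haematocrit (100 µL/well) were treated with compound at 1 or 5 µM and incubated for 48 h at 37 °C under stationary, hypoxic conditions. PrestoBlue (10 µL) was then added for 2 h, and fluorescence at 612 nm was read on 70 µL of transferred supernatant. Percent inhibition of gametocyte viability was normalised to vehicle and kill controls within one run.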

[4] = system: Plasmodium falciparum NF54 asexual blood stage; assay: % inhibition of asexual blood stage proliferation (pLDH); higher = more inhibition; conditions: 72 h
Summary of the method: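 Plasmodium falciparum NF54 ring-stage cultures (1% haematocrit, 2% parasitaemia) were incubated with compound at 2 or 20 µM for 72 h at 37 °C under 4% CO2, 3% O2 and 93% N2. Survival was read at 620 nm with the parasite lactate dehydrogenase assay. Results were reported as percent inhibition of asexual proliferation relative to controls.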

[5] = system: Plasmodium falciparum NF54 stage IV/V gametocytes; assay: % inhibition of gametocyte viability (ATP bioluminescence); higher = more inhibition; conditions: 24 h
Summary of the method: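 Stage IV/V NF54 gametocytes from density gradients (30,000 per well, 96-well plates) were incubated with compound at 1 or 5 µM for 24 h at 37 °C. A single run supplied percent inhibition of gametocyte viability, based on ATP measured with Promega BacTiter Glo and normalised to control wells.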

[6] = system: Plasmodium falciparum NF54 stage IV/V gametocytes; assay: % inhibition of gametocyte viability (luciferase reporter); higher = more inhibition; conditions: 48 h
Summary of the method: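 Percent inhibition came from luminescence and was normalised to controls in a single run. Gametocytes (stage IV/V, NF54-Pfs16-GFP-Luc line, 2% gametocytaemia, 2% haematocrit) were treated with compound at 1 or 5 µM and incubated for 48 h at 37 °C without agitation under hypoxia. Readings used 30 µL lysate with 30 µL Promega luciferin substrate on a GloMax-Multi+ reader, integrating for 10 s.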

| Structure (SMILES) | % viability of CHO cells ([1]; 2 µM) | % viability of CHO cells ([1]; 20 µM) | % inhibition of HepG2 viability [2] | % inhibition of gametocyte viability ([3]; 1 µM) | % inhibition of gametocyte viability ([3]; 5 µM) | % inhibition of asexual blood stage proliferation ([4]; 2 µM) | % inhibition of asexual blood stage proliferation ([4]; 20 µM) | % inhibition of gametocyte viability ([5]; 1 µM) | % inhibition of gametocyte viability ([5]; 5 µM) | % inhibition of gametocyte viability ([6]; 1 µM) | % inhibition of gametocyte viability ([6]; 5 µM) |
| --- | --- | --- | --- | --- | --- | --- | --- | --- | --- | --- | --- |
| COc1nc2ccc(Br)cc2cc1[C@@H](c1ccccc1)[C@@](O)(CCN(C)C)c1cccc2ccccc12 | 107% | 140% | -0.302% | < 0% | < 0% | 82.9% | 101% | < 0% | 49.3% | 14.4% | 19.2% |
| CCCCN1C[C@H](O)[C@@H](O)[C@H](O)[C@H]1CO | 104% | 108% | -0.43% | < 0% | 1.8% | 18.5% | 43.4% | 3.94% | < 0% | < 0% | < 0% |
| O=C(Nc1nnc(-c2ccccc2)o1)c1ccc(F)cc1 | 88.3% | 114% | 8.93% | 8.12% | < 0% | 52.8% | 61.2% | < 0% | < 0% | < 0% | < 0% |
| N#CCN1C(=O)COc2cc(F)c(N3C(=O)c4ccccc4C3=O)cc21 | 91.1% | 99.3% | -3.69% | 3.4% | 2.45% | 8.98% | 14.8% | < 0% | < 0% | < 0% | 14.5% |
| Cc1ncc([N+](=O)[O-])n1CC(O)CN1CCOCC1 (stereo not given) | 106% | 55.4% | -2.47% | < 0% | < 0% | 30.7% | 75.1% | < 0% | < 0% | 0.715% | 1.52% |
| CCN(CC)S(=O)(=O)c1ccc(Cl)c(C(=O)Nc2sc3c(c2C#N)CCCC3)c1 | 100% | 109% | 20.9% | < 0% | < 0% | 0.194% | 18.9% | < 0% | < 0% | < 0% | 9.16% |
| COc1c(NC(=O)[C@H]2CC[C@@H](COc3ccc([N+](=O)[O-])cc3)CC2)c(F)cc2c(=O)c(C(=O)O)cn(C3CC3)c12 | 104% | 102% | -1.96% | < 0% | 23% | 8.56% | 70% | 0.404% | < 0% | < 0% | 9% |
| CC(C)/N=c1\cc2n(-c3ccc(Cl)cc3)c3ccccc3nc-2cc1Nc1ccc(Cl)cc1 | 96.5% | 98.2% | 18.3% | < 0% | < 0% | 82.2% | 88.9% | < 0% | < 0% | < 0% | 16% |
| [N-]=[N+]=N[C@H]1C[C@H](n2ccc(=O)[nH]c2=O)O[C@@H]1CO | 109% | 102% | -1.43% | 6.88% | 16.8% | -15.7% | 43.2% | 3% | < 0% | 11.1% | < 0% |
| Nc1nc(C(F)(F)F)cc2c1[nH]c(=O)n2Cc1ccccc1 | 89.2% | 102% | 8.47% | 2.55% | 20.9% | 2.26% | 35% | < 0% | < 0% | 18.1% | < 0% |
